In the supplement of paper PMC3842684:

These compounds were tested on P. falciparum NF54-pfs16-GFP late (IV-V) stage gametocytes (assay: relative % inhibition of viable gametocyte number; higher = more gametocytocidal). Conditions: 0.5 µM; stage: late (IV-V) gametocyte; incubation 72 h.
Method in brief: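 NF54 pfs16-GFP gametocytes, magnet-isolated at early (I/IIa, day 2) or late (day 8) stage, were plated at 10% parasitaemia, 0.1% haematocrit in 384-well poly-D-lysine imaging plates with compound in duplicate at 5 or 0.5 µM. Plates were incubated 72 h at 37°C, 5% CO2, 5% O2, then overnight with MitoTracker Red. Confocal imaging counted elongated GFP objects with MitoTracker signal above cut-off as viable gametocytes. Relative inhibition was normalised to in-plate vehicle and positive-control wells.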

| Structure (SMILES) | relative % inhibition [%] |
| --- | --- |
| CC(=O)NCCc1nc2ccccc2n1Cc1ccc(C(C)C)cc1 | -8.38 |
| CCOC(=O)c1cn(CC)c2cc(N3CCCCC3)c(F)cc2c1=O | 91.5 |
| COc1ccc(-c2nc3cc(Cc4ccc5[nH]c(-c6ccc(OC)cc6)nc5c4)ccc3[nH]2)cc1 | 17.1 |
| CCN(CC)CCNc1ncnc2c1[nH]c1ccc(Br)cc12 | 12.4 |
| O=C(NCC(c1ccsc1)N1CCCCCC1)c1ccc(C(F)(F)F)cc1 (stereo not drawn) | -0.775 |
| CN(C)CCNc1cc(-c2ccccc2)nc2ccccc12 | -18.3 |
| O=C1c2ccccc2-c2nnc(-c3ccc(Br)cc3)cc21 | 75.4 |
| Cc1ccc2c(C)nc(Nc3nc(C)cc(-c4ccccc4)n3)nc2c1 | 111 |
| CCOC(=O)c1c(NC(=O)c2ccccc2)sc2c(O)c(CN(CC)CC)ccc12 | 64.2 |
| Cc1sc(NC(=O)c2ccccc2)c(C(c2cccs2)N2CCN(c3ccccc3)CC2)c1C (stereo not drawn) | 43.3 |
| CCc1ccc(Nc2cc(C)nc3nc(C)nn23)cc1 | 4.51 |
| CCOc1cc2c(cc1OCC)C(c1cc(Cl)c(O)c(OCC)c1)NCC2 (stereo not drawn) | 29.4 |
| O=C(NC1CCN(Cc2ccccc2)CC1)c1cc2nc(-c3ccc(Cl)s3)cc(C(F)(F)F)n2n1 | 21.4 |
| CCCCNCC(O)(c1ccc(Cl)cc1)c1ccc(Cl)cc1 | 12.2 |
| Cc1cc(Nc2ccc3ccccc3c2)n2ncnc2n1 | 1.55 |
| Cc1ccc(CSCc2ccc(C(=O)NC3CC3)o2)cc1 | 19.6 |
| FC(F)(F)c1ccc(Nc2nnnc3ccccc23)cc1 | 25 |
| COc1ccc(C(=O)Nc2ccc(Cl)cc2C(=O)Nc2ccncc2)cc1 | -6.74 |
| CCCc1c(C)nc2ccc(Br)cc2c1O | 25.1 |
| CCCCCC(=O)N1c2ccccc2N=C2CC(c3ccc(OC)c(OC)c3)CC(O)=C2C1c1ccc(C(F)(F)F)cc1 (stereo not drawn) | 32.8 |
| Cc1ccc(F)cc1NC(=O)c1cc(Cl)ccc1Nc1ccccc1 | 23.8 |
| Cc1ccc(Nc2nc(-c3ccccn3)cs2)cc1 | 95.4 |

Same assay, conditions: 5 µM; stage: late (IV-V) gametocyte; incubation 72 h

| Structure (SMILES) | relative % inhibition [%] |
| --- | --- |
| COc1cc(OC)c(N(C)C(=O)c2cc3c(s2)-c2ccccc2S(=O)(=O)C3)cc1Cl | 44.6 |
| O=C(NCC1Cc2cccc(-c3ccncc3)c2O1)c1csc2c1CCCC2 (stereo not drawn) | -0.912 |
| COCCN(C(=O)Cc1cccs1)C(C(=O)NCc1ccc(OC)cc1)c1ccc(C(C)C)cc1 (stereo not drawn) | -1.94 |
| COc1ccc(CNC(=O)c2cc3c(=O)n4ccccc4nc3n(CCc3ccccc3)c2=N)cc1 | -9.45 |
| c1ccc(Cn2c(N=Nc3c(Nc4ccccc4)ccc4ccccc34)nc3ccccc32)cc1 | 100 |
| Cc1c(C)n(CC(O)CNC2CCCCC2C)c2ccccc12 (stereo not drawn) | 54.5 |
| CCN(CC)c1ccc(NC(=O)c2cccs2)cc1 | 43.6 |
| COc1ccc(C(=O)C2CC2c2ccc(Cl)cc2)cc1 (stereo not drawn) | 48.3 |
| COc1ccc(C(=O)Nc2nonc2-c2ccc(OC)c(OC)c2)cc1Cl | 59.1 |
| O=C(Nc1ccc(-c2nc3cc4ccccc4cc3[nH]2)cc1)c1cccc(Br)c1 | 7.93 |
| COc1ccc(C(=O)C(CCC(CNC(C)(C)C)C(=O)c2ccc(OC)cc2)CNC(C)(C)C)cc1 (stereo not drawn) | 104 |
| O=C(NCc1ccco1)C1CCN(S(=O)(=O)c2ccc(Cl)cc2)CC1 | 50 |
| CCOc1ccc(-c2nc(NC(=O)c3cccc(S(C)(=O)=O)c3)sc2C)cc1 | -3.57 |
| Cc1ccc(C(=O)c2oc3ccc4c(C)cc(=O)oc4c3c2C)cc1 | 12 |
| O=C(NC(c1ccccc1)c1ccc2cccnc2c1O)c1ccccc1 (stereo not drawn) | 86.9 |
| CCOC(=O)c1cn(CC)c2cc(N(C)CCc3ccc(OC)c(OC)c3)c(F)cc2c1=O | 97.7 |
| CCN(CC)CCNc1ncnc2c1[nH]c1ccc(Cl)cc12 | 24.8 |
| CC(=O)NCCc1nc2ccccc2n1Cc1ccc(C(C)C)cc1 | 2.88 |
| CCOC(=O)c1cn(CC)c2cc(N3CCCCC3)c(F)cc2c1=O | 93.5 |
| COc1ccc(-c2nc3cc(Cc4ccc5[nH]c(-c6ccc(OC)cc6)nc5c4)ccc3[nH]2)cc1 | 103 |
| CCN(CC)CCNc1ncnc2c1[nH]c1ccc(Br)cc12 | 27.1 |
| O=C(NCC(c1ccsc1)N1CCCCCC1)c1ccc(C(F)(F)F)cc1 (stereo not drawn) | 5.04 |
| CN(C)CCNc1cc(-c2ccccc2)nc2ccccc12 | 6.35 |
| O=C1c2ccccc2-c2nnc(-c3ccc(Br)cc3)cc21 | 88.5 |
| Cc1ccc2c(C)nc(Nc3nc(C)cc(-c4ccccc4)n3)nc2c1 | 113 |
| CCOC(=O)c1c(NC(=O)c2ccccc2)sc2c(O)c(CN(CC)CC)ccc12 | 89.6 |
